A selection: hits, their analogues and other compounds. The true share with any hit is near 18%.
TDP1 inh = inhibitors of human tyrosyl-DNA phosphodiesterase TDP1; recombinant TDP1, AlphaScreen DNA substrate cleavage; 350,000 tested, 0.28% active; Q9NUW8; Potency, µM (highest dose often 130 µM), actives largely listed as inhibitors; note: nearly all actives have a fitted effect of over 40% in size
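Tdp1 1 nM final; 15 min RT w/ cpd; substrate 15 nM, 5 min; beads 10 ug/ml, 10 min; AlphaScreen read. Neg ctrl: no enzyme.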
VDR inhibitor = vitamin D3 receptor (human) inhibition; P11473; VDR-SRC2-3 peptide fluorescence polarization, 2 h; Potency, µM, hits mostly inhibitors; 400,000 tested, 0.93% active; AID 504847
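Compounds are added to VDR with labelled SRC2-3 coactivator peptide and held 2 h at room temperature. Inhibition of the VDR–peptide interaction is then read as a change in fluorescence polarization.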
GCN5L2 inh = blocks human GCN5L2 histone acetyltransferase. Q92830. GCN5L2 HAT assay, ThioGlo1 CoA-SH fluorescence. Potency, µM (top dose mostly 58.9 µM), usual class: inhibitors. 390,000 tested, 0.21% active
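Preincubate 20nM GCN5L2 with compound 15 min, RT → add 50uM ThioGlo1 + 75uM H3(1-25) + 70uM acetyl-CoA → read fluorescence 0 and 20 min. Primary qHTS; fluorescent artifacts likely.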
TDP1 cell CPT = DT40-hTDP1 cell growth loss with CPT | chicken DT40 Tdp1-/-;hTDP1 cells + 20 nM CPT, ATP luminescence, 48 h | Potency, µM (series often up to 46.2 µM), hits mostly inhibitors | 420,000 tested, 12% active | AID 686979; note: nearly all actives have a fitted effect of over 55% in size
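Chicken DT40 Tdp1-/- cells complemented with human TDP1, 400 cells/well, exposed to compounds plus 20 nM camptothecin for at least 48 h at 37 C; viability read as ATP content by CellTiter-Glo luminescence.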
TDP1 cell noCPT = qHTS for Inhibitors of human tyrosyl-DNA phosphodiesterase 1 (TDP1): qHTS in cells in absence of CPT; DT40 Tdp1-/- hTDP1 cells, no CPT, ATP luminescence, 48 h; Potency, µM (titrated, usually from 46.2 µM), most hits filed as inhibitors; 420,000 tested, 15% active; AID 686978, 2013; note: nearly all actives have a fitted effect of over 55% in size
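Readout: luminescence from CellTiter-Glo after 30 min in the dark at RT. Cells: DT40 Tdp1-/- with stable hTDP1, 400/well. Exposure: compounds alone, ≥48 hr, 37 °C.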
PLK1 PBD block = blocks phosphopeptide binding to human PLK1 polo-box domain; AID 720504; Plk1 PBD binding of FITC phosphopeptide, fluorescence polarization; Potency, µM, actives largely listed as inhibitors; 360,000 tested, 2.8% active; P53350; note: series mostly up to about 57 µM; nearly all actives have a fitted effect of over 65% in size
Target sequence (P53350 whole entry, looked up, the tested form may be a part): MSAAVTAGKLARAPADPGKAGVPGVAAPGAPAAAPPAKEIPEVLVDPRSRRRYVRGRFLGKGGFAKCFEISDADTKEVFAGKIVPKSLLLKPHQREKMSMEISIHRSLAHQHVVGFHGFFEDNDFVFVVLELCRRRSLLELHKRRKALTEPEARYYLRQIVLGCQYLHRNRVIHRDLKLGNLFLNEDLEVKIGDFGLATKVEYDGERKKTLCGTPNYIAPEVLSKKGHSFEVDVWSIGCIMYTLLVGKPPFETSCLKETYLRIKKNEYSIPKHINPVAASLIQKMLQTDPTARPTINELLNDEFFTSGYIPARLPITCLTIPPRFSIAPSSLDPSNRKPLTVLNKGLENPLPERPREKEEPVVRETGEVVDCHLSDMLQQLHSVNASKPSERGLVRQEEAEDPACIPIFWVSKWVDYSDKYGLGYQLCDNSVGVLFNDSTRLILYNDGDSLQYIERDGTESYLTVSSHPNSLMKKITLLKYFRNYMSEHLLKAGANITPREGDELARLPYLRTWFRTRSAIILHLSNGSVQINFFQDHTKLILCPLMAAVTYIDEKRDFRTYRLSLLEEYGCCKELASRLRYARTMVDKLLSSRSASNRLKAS
Numbers stand for hits; ! = not active in a repeat; [ ] = remark or other dose. Calls come from the whole dose curve; as a rule, active = well fitted curve in the direction sought with a large enough effect; inconclusive = small, poorly fitted or top-dose-only effect, or another doubt; inactive = no such curve, though single readings can be large; an effect the other way counts as inactive or inconclusive.

Screening CC(=O)OC1C(N2CCCCC2)c2c(ccc(/C=C/C(=O)N3CCCCC3)c2O)OC1(C)C (stereo not drawn) returned TDP1 inh inactive, VDR inhibitor inactive, GCN5L2 inh inactive, TDP1 cell CPT inactive, TDP1 cell noCPT inconclusive and PLK1 PBD block inactive.
O=C(COc1ccccc1Cl)Nc1ccc2nc(SCC(=O)N3CCOCC3)sc2c1 was read as TDP1 inh inactive, VDR inhibitor inactive, GCN5L2 inh inactive, TDP1 cell CPT inconclusive and TDP1 cell noCPT 4.1µM.
Screening Cc1cc(C)cc(C(=O)N(Cc2nc(-c3ccc(Cl)cc3)no2)C(C)C)c1 returned TDP1 inh inactive, VDR inhibitor inactive, GCN5L2 inh inactive, TDP1 cell CPT 20.6µM and TDP1 cell noCPT 18.4µM.
`O=S(=O)(c1c(Cl)cc(Br)cc1Cl)N1CCN(C(=S)NC2CC2)CC1` gave TDP1 inh inactive, VDR inhibitor inactive, GCN5L2 inh inactive, TDP1 cell CPT inconclusive, TDP1 cell noCPT inconclusive and PLK1 PBD block inactive.
For O=C(Nc1ccc(Br)cn1)c1ccc(Cl)s1 the results were TDP1 inh inactive, VDR inhibitor inactive, GCN5L2 inh inactive, TDP1 cell CPT inconclusive, TDP1 cell noCPT 18µM and PLK1 PBD block inactive.
Screening COc1ccccc1C(CC(=O)c1ccccc1)CC(=O)c1ccccc1 returned TDP1 inh inactive, VDR inhibitor inactive, GCN5L2 inh inactive, TDP1 cell CPT inactive, TDP1 cell noCPT inconclusive and PLK1 PBD block inactive.
O=c1c2ccc(F)cc2sn1-c1ccccc1 was read as TDP1 cell CPT 2.6µM, TDP1 cell noCPT 2.9µM and PLK1 PBD block 3.4µM.
Screening Cc1ccc(N(CCC(=O)O)S(=O)(=O)c2ccccc2)cc1 returned TDP1 inh inactive, VDR inhibitor inactive, GCN5L2 inh inactive, TDP1 cell CPT inactive, TDP1 cell noCPT inactive and PLK1 PBD block inactive.
`CCCC(c1nnnn1Cc1ccc(OC)cc1)N1CCN(c2ccccc2OC)CC1` (stereo not drawn) gave TDP1 inh inactive, VDR inhibitor inactive, GCN5L2 inh inactive, TDP1 cell CPT inconclusive, TDP1 cell noCPT 21µM and PLK1 PBD block inactive.
For COc1ccc(C(=O)NCC2(c3ccc(OC)c(OC)c3)CCCC2)cc1OC the results were TDP1 cell CPT inconclusive, TDP1 cell noCPT inconclusive and PLK1 PBD block inactive.
`Cc1ccc(C2CCN(C(=O)c3cnn(-c4ccc(C)c(C)c4)c3C3CCN(C(=O)OC(C)(C)C)CC3)C2)cc1` (stereo not drawn) gave TDP1 inh inactive, VDR inhibitor inactive, GCN5L2 inh inactive, TDP1 cell CPT 10µM and TDP1 cell noCPT 13µM.
`Cc1cccc(CN2C(=O)CSc3ccc(C(=O)NC4CC4)cc32)c1` gave TDP1 inh inactive, VDR inhibitor inactive, GCN5L2 inh inactive, TDP1 cell CPT 0.73µM, TDP1 cell noCPT inconclusive and PLK1 PBD block inactive.
Screening O=C(NCC1CCCO1)c1ccc2c(c1)N(Cc1ccc(Cl)cc1)CCS2 (stereo not drawn) returned TDP1 cell CPT inconclusive, TDP1 cell noCPT 23µM and PLK1 PBD block inactive.
For CCCCCCCCN1C(=O)[C@H](CC(=O)NCCCOCCCC)C[C@@]2(C(=O)OC)CCCCC=C12 the results were TDP1 cell CPT 13µM, TDP1 cell noCPT 18µM and PLK1 PBD block inactive.
Screening CCOc1ccccc1NC(=O)c1nc(S(=O)(=O)Cc2ccccc2F)ncc1Cl returned TDP1 cell CPT 0.56µM and TDP1 cell noCPT inconclusive.
`Cc1ccc(CN=c2c([N+](=O)[O-])nn(-c3ccc4c(c3)OCCO4)n2O)cc1` gave TDP1 inh inactive, VDR inhibitor inactive, GCN5L2 inh inactive, TDP1 cell CPT inconclusive, TDP1 cell noCPT 23µM and PLK1 PBD block inactive.
`CN(C[C@H](Cc1ccccc1)N(C[C@H](Cc1cccc2ccccc12)N(CCc1ccccc1)N=O)N=O)N=O` gave VDR inhibitor inactive, GCN5L2 inh inactive, TDP1 cell CPT inconclusive, TDP1 cell noCPT inconclusive and PLK1 PBD block inactive.
Screening CCOC(=O)c1ccc(NC(=O)C2CCCN(c3cnccn3)C2)cc1 (stereo not drawn) returned TDP1 inh inactive, VDR inhibitor inactive, GCN5L2 inh inactive, TDP1 cell CPT inconclusive, TDP1 cell noCPT 15µM and PLK1 PBD block inactive.
Screening Cc1ccc(NC(=O)C2CCN(S(=O)(=O)c3ccc4c(c3)OCCO4)CC2)nc1 returned VDR inhibitor inactive, GCN5L2 inh inconclusive, TDP1 cell CPT inactive, TDP1 cell noCPT inactive and PLK1 PBD block inactive.
Screening Cc1ccc(C)c(NC(=O)n2ncc3cc(Cl)ccc32)c1 returned TDP1 inh inactive, VDR inhibitor inactive, GCN5L2 inh inactive, TDP1 cell CPT inactive and TDP1 cell noCPT inactive.
`CCCn1c(=O)c2sccc2n2c(CCCC(=O)N3CCN(c4ccccc4OC)CC3)nnc12` gave TDP1 inh inactive, VDR inhibitor inactive, GCN5L2 inh inactive, TDP1 cell CPT 18µM and TDP1 cell noCPT inconclusive.
O=S(=O)(c1ccc(Br)s1)N1CCN(c2cccc(C(F)(F)F)c2)CC1 was read as TDP1 inh inactive, VDR inhibitor inactive, GCN5L2 inh inactive, TDP1 cell CPT inconclusive and TDP1 cell noCPT inconclusive.
For Cc1ccc(NC(=O)CSc2nc3ccccc3c(=O)n2CCCN2CCCCC2)cc1C the results were TDP1 inh inactive, VDR inhibitor inactive, GCN5L2 inh inactive, TDP1 cell CPT 26µM, TDP1 cell noCPT inconclusive and PLK1 PBD block inactive.
For COC(=O)c1ccc(C(=O)OC)c(NC(=S)N2CCN(c3ccccn3)CC2)c1 the results were TDP1 inh inactive, VDR inhibitor inactive, GCN5L2 inh inactive, TDP1 cell CPT inactive, TDP1 cell noCPT inactive and PLK1 PBD block inactive.
`COc1ccc(-c2cc(OC(=O)c3ccc(F)cc3)c3c(C)oc(C)c3c(=O)c2)cc1` gave TDP1 inh inactive and GCN5L2 inh inactive.
NC(=O)c1cc(S(=O)(=O)NC2CCCCC2)co1 was read as TDP1 inh inactive, VDR inhibitor inactive, GCN5L2 inh inactive, TDP1 cell CPT inactive, TDP1 cell noCPT inactive and PLK1 PBD block inactive.
For CCOC(=O)c1sc2nc(CC(=O)OC)nc(NCCN(CC)CC)c2c1C the results were TDP1 inh inactive, VDR inhibitor inactive, GCN5L2 inh inactive, TDP1 cell CPT inactive, TDP1 cell noCPT inactive and PLK1 PBD block inactive.

Bioassay records as filed in PubChem.
